Inconclusive results are not listed. Calls of active or inactive are those of the source. The call rests on the fitted dose curve.
Assay: Primary qHTS to identify inhibitors of SARS-CoV-2 cell entry (AID 1645846); further: nearly all actives have a fitted effect of over 45% in size
Conditions: SARS-CoV-2 pseudovirus cell entry assay, luminescence; activity change, negative = inhibition: at 57.1 µM (top of the series) unless noted
How it was run: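 Using luciferase-reporting pseudoviruses carrying Wuhan-Hu-1 spike, the screen tracks entry into stably ACE2-expressing cells over 48 hr. Activity is expressed relative to spike particles versus particles lacking any fusion protein.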
In the case of `C=CC(=O)Nc1cccc(Nc2nc(Nc3ccc(Oc4ccnc(C(=O)NC)c4)cc3)ncc2F)c1`, the Potency is reported as 22.4 µM (active). With `O=C(NO)c1cnc(NC2(c3ccccc3)CC2)nc1` the Potency was “inactive”. With `O=C(NO)c1cnc(NC2(c3cccc(F)c3)CCCCC2)nc1` the Potency was 28.2 µM (active). In the case of `CCNCCc1ccc(CN(CC)c2cc(OC)ccc2[C@@H]2CCc3cc(O)ccc3C2)cc1`, the Potency is reported as 31.6 µM (active). In the case of `Cc1cc(O)cc2c1[C@]1(C)CC[C@H]3C(C)(C)CCC[C@]3(C)[C@H]1C2`, the outcome is reported as “inactive [at 5.25 µM]”. In the case of `COc1ccc(/C=C\c2cc(OC)c(OC)c(OC)c2)cc1O`, the activity change, negative = inhibition is reported as -68.5%. Work on `CCOC(=O)CCNc1cc(N2CCc3ccccc3CC2)nc(-c2ccccn2)n1` yielded an activity change, negative = inhibition of -97.3%. In the case of `CNC(=O)Cn1cc(-c2ccc3c(c2)C(F)CC32NC(=O)N(CC(=O)N(Cc3ccc(F)cc3)C(C)C(F)(F)F)C2=O)cn1` (stereo not drawn), the activity change, negative = inhibition is reported as -52.5%. In the case of `Cc1cn(CCN2CCN(c3ccccc3-c3cc(C#N)cc(C(=O)NCCCN4CCCC4)c3)CC2)c2ccccc12`, the Potency is reported as 17.8 µM (active). Work on `COc1cc(N2CCN(C(C)=O)CC2)ccc1Nc1ncc(Cl)c(Nc2ccc(N3CCN(C(C)=O)CC3)cc2OC)n1` yielded an activity change, negative = inhibition of -12.2%. For `Cc1cc(CS(=O)(=O)c2ccccc2)cc(OCc2ccc(CN3CCC[C@@H]3CO)cc2)c1`, the Potency was 12.6 µM (active). `CC(C)[C@@H](CS(=O)(=O)C(C)C)N1C(=O)[C@@](C)(CC(=O)O)C[C@H](c2cccc(Cl)c2)[C@H]1c1ccc(Cl)cc1` gave an activity change, negative = inhibition of -11.9%. With `C=CCNC1=C2C[C@@H](C)C[C@H](OC)[C@H](O)[C@@H](C)/C=C(\C)[C@H](OC(N)=O)[C@@H](OC)/C=C\C=C(/C)C(=O)NC(=CC1=O)C2=O` the Potency was 14.1 µM (active).

From PubChem BioAssay (NCATS)
Potency means the concentration at half of the fitted maximal effect.
